In PubChem BioAssay (NCATS):
Several values for one entry are separate records, joined by “and”; a condition that tells them apart may be missing. Identical values can stand only once. Results filed as inconclusive are left out. Activity calls are given as the source filed them. Calls come from the whole dose curve; as a rule, active = well fitted curve in the direction sought with a large enough effect; inconclusive = small, poorly fitted or top-dose-only effect, or another doubt; inactive = no such curve, though single readings can be large; an effect the other way counts as inactive or inconclusive.

Assays:
[1] = target: Glutathione peroxidase 1 (Homo sapiens) (UniProt P07203); assay: Primary qHTS Assay for Inhibitors of Recombinant Selenoprotein Glutathione Peroxidase 1 (GPX1) (AID 1845191); note: nearly all actives have a fitted effect of over 65% in size; note: potency is the fitted concentration of half-maximal effect; for activity, negative = inhibition: % is set by controls: 0 for no effect and ±100 for the full control effect
Glutathione peroxidase 1 (Homo sapiens), sequence (P07203 whole entry, looked up): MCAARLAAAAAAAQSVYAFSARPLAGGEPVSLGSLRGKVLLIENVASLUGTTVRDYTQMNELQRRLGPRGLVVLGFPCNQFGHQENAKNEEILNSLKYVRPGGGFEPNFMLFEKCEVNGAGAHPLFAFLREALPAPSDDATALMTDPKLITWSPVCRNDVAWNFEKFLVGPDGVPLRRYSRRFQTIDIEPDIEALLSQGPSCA
Summary of the method: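 10 nM GPX1 + cpd, 30 min RT; start w/ 1 mM GSH, 0.5 mM cumene hydroperoxide, 0.5 mM NADPH, 100 nM GR, 0.01% BSA; buffer 50 mM Tris-HCl pH 7.5, 2 mM EDTA, 150 mM NaCl; Fl 340/450, 0 & 15 min.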

[2] = target: Phospholipid hydroperoxide glutathione peroxidase GPX4 (Homo sapiens) (UniProt P36969); assay: Primary qHTS Assay for Inhibitors of Recombinant Selenoprotein Glutathione Peroxidase 4 (GPX4) (AID 1845192); note: nearly all actives have a fitted effect of over 65% in size; note: potency is the fitted concentration of half-maximal effect; for activity change, negative = inhibition: series mostly up to about 50 µM; % is set by controls: 0 for no effect and ±100 for the full control effect
Phospholipid hydroperoxide glutathione peroxidase GPX4 (Homo sapiens), sequence (P36969 whole entry, looked up): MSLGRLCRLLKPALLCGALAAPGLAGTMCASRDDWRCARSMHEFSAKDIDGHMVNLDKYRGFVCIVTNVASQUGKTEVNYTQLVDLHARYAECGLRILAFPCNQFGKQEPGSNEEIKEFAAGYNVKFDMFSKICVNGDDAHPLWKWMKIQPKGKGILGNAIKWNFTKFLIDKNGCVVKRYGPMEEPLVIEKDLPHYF
Summary of the method: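 NADPH consumption, followed by fluorescence at 340/450 nm between 0 and 15 min, reports GPX4 activity via coupled glutathione reductase (100 nM). Enzyme 200 nM was pre-exposed to compound 30 min; 0.5 mM cumene hydroperoxide and 1 mM GSH served as substrates.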

[3] = target: Luciferin 4-monooxygenase (Photinus pyralis) (UniProt P08659); assay: Primary firefly luciferase (FLuc) qHTS assay for identification of artifact compounds. (AID 1845220); note: nearly all actives have a fitted effect of over 60% in size; note: potency is the fitted concentration of half-maximal effect;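 for activity change, negative = inhibition: series mostly up to about 54 µM; plate controls were DMSO vehicle for no effect and no enzyme for full effect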
Summary of the method: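 Cell-free, 1536-well qHTS. Buffer pH 7.6 with 0.01% Tween-20 and 0.05% BSA; 10 uM D-luciferin, 10 uM ATP; 10 nM P. pyralis luciferase; luminescence after 5 min.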

[4] = Primary fluorescence-based thiol-reactive (MSTI) qHTS assay for identification of artifact compounds. (AID 1845221); note: nearly all actives have a fitted effect of over 65% in size; note: potency is the fitted concentration of half-maximal effect;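 for activity change, negative = thiol reactive: series mostly up to about 54 µM; thiol-reactive compounds lower the probe fluorescence signal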
Summary of the method: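 Probe: MSTI 4 uM, PBS pH 7.4, 2% DMSO. Incubation 1 h, RT, light-protected. Readout fluorescence 525/598 nm.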

[5] = test system: Nanoluciferase (engineered Oplophorus gracilirostris luciferase); assay: Primary Nanoluciferase (NLuc) qHTS assay for identification of artifact compounds. (AID 1845222);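 note: series mostly up to about 54 µM; 0% = DMSO and -100% = no enzyme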
Summary of the method: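 Compounds are pinned into diluted (1:55) conditioned medium of NLuc-expressing S16 cells and held 15 min at room temperature protected from light. Nano-Glo substrate follows, and luminescence is read 5 min later.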

[6] = Primary redox qHTS assay for identification of artifact compounds. (AID 1845223);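 note: 0% = DMSO and 100% = reference compound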
Summary of the method: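 Amplex Red (25 uM) and HRP (250 mU/mL) in HBSS, with compounds for 15 min, then 250 uM DTT for 30 min, room temperature, dark. Fluorescence 525/598 nm read; normalized to DMSO and 10 uM DA3003; Hill fit.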

CC(=O)O[C@@H]1C[C@]2(C)[C@@]3(CCC4[C@@]5(C)CC[C@H](O[C@@H]6O[C@H](C(=O)O)[C@@H](O)[C@H](OC7OC(CO)C(O)C(O)[C@H]7O[C@@H]7O[C@@H](C)[C@H](O)[C@@H](O)[C@H]7O[C@@H]7OC[C@](O)(CO)[C@H]7O)[C@H]6OC6OC(CO)C(O)C(O)C6O)C(C)(C)C5CC[C@]42C)OC[C@@]12CCC(C)(C)CC23 (stereo partly specified)
inactive: activity, negative = inhibition [1] -11.2% [at 9.52 µM] | activity change, negative = inhibition [2] -2.16% [at 9.73 µM] | activity change, negative = inhibition [3] -3.18% [at 11.6 µM] | activity change, negative = thiol reactive [4] 238% [at 11.5 µM] | activity, negative = inhibition [5] 0.912% [at 11.6 µM] | redox activity (% of DA3003) [6] 8.79% [at 11.5 µM]

OC(c1ccc(-c2ccc(CN3CCN(Cc4ccncc4)CC3)cc2)c(F)c1)(C(F)(F)F)C(F)(F)F
inactive: Potency [1] | Potency [2] | Potency [3] | Potency [4] | Potency [5] | Potency [6]

C[C@H](Oc1cc(-n2cnc3ccc(CN4CCN(C)CC4)cc32)sc1C(N)=O)c1ccccc1C(F)(F)F
inactive: Potency [1] | Potency [2] | Potency [3] | Potency [4] | Potency [5] | Potency [6]

CC(=O)OC1CC(C)(C(=O)O)CC2C3=CC(=O)C4C5(C)CCC(OC6OC(C(=O)O)C(O)C(O)C6OC6OC(C(=O)O)C(O)C(O)C6O)C(C)(C)C5CCC4(C)C3(C)CCC12C (stereo unspecified)
inactive: Potency [1] | Potency [2] | activity change, negative = inhibition [3] -10.2% [at 11.6 µM] | activity change, negative = thiol reactive [4] 9.23% [at 11.5 µM] | activity, negative = inhibition [5] -14.5% [at 11.6 µM] | redox activity (% of DA3003) [6] 5.43% [at 11.5 µM]

COc1c2c(c(C)c3c1C(=O)OC3)O[C@@]1(C)C[C@@H](OC(C)=O)[C@]34O[C@](OC)(CC[C@]3(C)[C@H]1C2)OC4(C)C
inactive: Potency [1] | Potency [2] | Potency [3] | Potency [4] | Potency [5] | Potency [6]

CN1CCN(S(=O)(=O)c2ccc(-c3cnc(N)c(C(=O)Nc4cccnc4)n3)cc2)CC1
inactive: Potency [1] | Potency [2] | Potency [3] | Potency [4] | Potency [5] | Potency [6]

Cc1csc2c(N[C@@H](C)CN3CCN(S(=O)(=O)c4ccc(Cl)c(Cl)c4)CC3)ncnc12
inactive: Potency [1] | Potency [2] | Potency [3] | Potency [4] | Potency [5] | Potency [6]

CCOc1cc(C(C)(C)C)ccc1C1=N[C@@](C)(c2ccc(Cl)cc2)[C@@](C)(c2ccc(Cl)cc2)N1C(=O)N1CCN(CC(=O)N2CCOCC2)CC1
inactive: Potency [1] | Potency [2] | Potency [3] | Potency [4] | Potency [5] | Potency [6]

CCn1nc(C2CCN(C(=O)CCO)CC2)nc1-c1cnc(N)c(-c2nnc(C(C)(C)C)o2)n1
inactive: Potency [3] | Potency [4] | Potency [5] | Potency [6]
active: Potency [1] 20.2 µM and 20.5 µM | Potency [2] 14.3 µM

COC1C=C(C)C(O)(CO)C2(C)CCCC(C)(C)C12 (stereo unspecified)
inactive: Potency [1] | Potency [2] | Potency [3] | Potency [4] | Potency [5] | Potency [6]

COC(CCc1ccc(O)cc1)CC(=O)CCc1ccc(O)cc1 (stereo unspecified)
inactive: Potency [1] | Potency [2] | Potency [3] | Potency [4] | Potency [5] | Potency [6]

C=CC(=O)N1CCCN(c2cc(NCCC(=O)O)nc(-c3ccccn3)n2)CC1
inactive: Potency [1] | Potency [2] | Potency [3] | Potency [4] | Potency [5] | Potency [6]

C/C=C\NC(=O)C1NC(=O)C(CC(N)=O)NC(=O)C(NC(=O)C(=O)C(C)CC)Cc2ccc(O)c(c2)-c2cccc3c2NC(=O)C3(O)C1O (stereo unspecified)
inactive: Potency [1] | Potency [2] | Potency [3] | Potency [4] | Potency [5] | Potency [6]

C=CC(C)(O)CC/C=C(\C)C(=O)OC1C(O)C(CO)OC(OC(=O)C23CCC(C)(C)CC2C2=CCC4C5(C)CCC(OC6OC(COC7OCC(OC(C)=O)C(O)C7OC7OC(COC(C)=O)C(O)C(O)C7OC(C)=O)C(O)C(O)C6OC6OCC(O)C(O)C6O)C(C)(C)C5CCC4(C)C2(C)C(O)C3O)C1OC1OCC(OC2OCC(O)C(OC3OCC(O)C(O)C3O)C2O)C(O)C1O (stereo unspecified)
inactive: activity, negative = inhibition [1] -15.5% [at 9.52 µM] | outcome [2] inactive [at 9.73 µM] | outcome [3] inactive [at 6.45 µM] | activity change, negative = thiol reactive [4] 140% [at 6.41 µM] | activity, negative = inhibition [5] 0% [at 6.45 µM] | redox activity (% of DA3003) [6] 4.4% [at 6.41 µM]

Cc1cccc(CC(=O)N2CCc3c2ccc(-c2cn(C)c4ncnc(N)c24)c3F)n1
inactive: Potency [1] | Potency [2] | Potency [3] | Potency [4] | Potency [5] | Potency [6]

CCOC(=O)C1(CCOc2ccccc2)CCN(Cc2ccc(O)c(Cl)c2)CC1
inactive: Potency [1] | Potency [2] | Potency [3] | Potency [4] | Potency [5] | Potency [6]

CC(C)(C)c1ccc(-c2nc3c(N4CCN(Cc5ccc6nccnc6c5)CC4)cccc3[nH]2)cc1
active: Potency [3] 1.51 µM | Potency [4] 6.7 µM
inactive: Potency [1] | Potency [2] | Potency [5] | Potency [6]

CCOC(=O)c1cnc2ccc(-c3cncc(NS(=O)(=O)c4ccccc4)c3)cn12
inactive: Potency [1] | Potency [2] | Potency [3] | Potency [4] | Potency [5] | Potency [6]

O=C(CSc1nc2ccccc2c(=O)n1-c1ccccc1)Nc1ccc2c(c1)CCC2
inactive: Potency [1] | Potency [2] | Potency [3] | Potency [4] | Potency [5] | Potency [6]

CNCCCC1(c2ccccc2)OC(C)(C)c2ccccc21 (stereo unspecified)
inactive: Potency [1] | Potency [2] | Potency [3] | Potency [4] | Potency [5] | Potency [6]

O=C(OC1CN2CCC1CC2)N1CCc2ccccc2C1c1ccccc1 (stereo unspecified)
inactive: Potency [1] | Potency [2] | Potency [3] | Potency [4] | Potency [5] | Potency [6]
